Mot1-301 SUMO: SUMOylation pathway inhibition by Mot1-301 growth rescue; S. cerevisiae Mot1-301 growth rescue, ATP luminescence, 38.5C; percent above DMSO median, 100 means doubled; actives 1% (n = 320,000); growth rescue, % at 18.8 µM; AID 2716;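 active means every valid replicate shows activation above 250% relative to neutral control wells; inactive means the rest, any valid replicate at or below 250%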;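 further: OY570 slx delta 5 strain wells were the positive control but not used for scaling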
GRIN3A LBD mod: modulates the human NR3A ligand-binding domain; NR3A LBD differential scanning fluorimetry, Tm shift; 0% = protein alone, 100% = glycine-bound protein; actives 2.5% (n = 340,000); Tm shift relative to glycine control, % at 25 µM; AID 1259313;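 active means melting temperature shift of at least 10% of the positive control shift, at one fixed dose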
AHR activator: activates the human aryl hydrocarbon receptor | P35869 | AHR-responsive luciferase reporter cells, luminescence | activation, % at 5 µM | actives 2.5% (n = 320,000) | AID 2796; in the data active means activation above about 47%;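 further: 0% = vehicle wells and 100% = reference agonist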
AI-2 QS mod: modulates the Vibrio harveyi AI-2 quorum sensing system; Vibrio harveyi JMH597 AI-2 luminescence/OD600 ratio, 9 h; stronger effect = lower value; strain lacks LuxN and CqsS sensors; 0 = neutral-control median; activity change, % at 7.5 µM; actives 0.4% (n = 300,000); AID 2094; in the data active means activity change below about -75%, passing the limit was not always enough;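 further: luminescence divided by OD600 gain over 9 h not by final OD600 alone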
NTR1 agonist: NTR1 (human) agonism. activation, % at 20 µM. AID 493036. P30989. NTR1-U2OS beta-arrestin-GFP spot imaging, agonist mode. actives 0.17% (n = 330,000);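 active means activation at or above 40% of the spot to cytoplasm intensity ratio, with at least 20 cells analyzed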;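 further: 0% = DMSO without peptide and 100% = 100 nM NTR1 peptide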
Target sequence (P30989 whole entry, looked up): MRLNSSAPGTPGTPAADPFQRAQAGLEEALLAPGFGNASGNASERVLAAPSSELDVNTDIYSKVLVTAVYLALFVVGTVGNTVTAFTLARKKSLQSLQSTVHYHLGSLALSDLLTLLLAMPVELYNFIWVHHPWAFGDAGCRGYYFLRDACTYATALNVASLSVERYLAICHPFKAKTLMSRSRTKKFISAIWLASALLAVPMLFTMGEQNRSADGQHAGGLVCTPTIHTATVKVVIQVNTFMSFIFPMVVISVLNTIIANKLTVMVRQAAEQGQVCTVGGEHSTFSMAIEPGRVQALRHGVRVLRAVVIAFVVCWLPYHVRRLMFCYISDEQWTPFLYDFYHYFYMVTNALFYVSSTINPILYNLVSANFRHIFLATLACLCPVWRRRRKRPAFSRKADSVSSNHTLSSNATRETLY
H9c2 protect: myocardial damage modulation in H9c2 cells; H9c2 cardiomyocytes, H2O2 injury protection, ATPLite, 2 h; protection from H2O2 cell death, % at 20 µM; actives 0.63% (n = 360,000); AID 588492;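 active means compounds giving at least 50% protection of heart cells from peroxide-induced death in the single-dose screen, raw or plate-pattern-corrected value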;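 further: 0% = DMSO wells with peroxide and 100% = DMSO wells without peroxide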
* hit, by the source's call; nt = not tested or not shown. Only some compounds are listed: those with a hit (about 6.2% of all), similar ones and a draw of the others.

SMILES | Mot1-301 SUMO | GRIN3A LBD mod | AHR activator | AI-2 QS mod | NTR1 agonist | H9c2 protect
Cc1nn(-c2cccc(C(F)(F)F)c2)c(Cl)c1/C=N/Nc1cccc(C(=O)O)c1 | 18 | -1 | 3 | 12 | nt | -3
CC1CCC(NC(=O)C2CCC(CNS(=O)(=O)c3ccc4c(c3)C(C)(C)C(=O)N4C)CC2)CC1 (stereo not drawn) | nt | nt | nt | nt | nt | -4
NC(=S)N/N=C/c1ccc2cccc(OCc3ccccc3)c2n1 | -16 | -3 | 17 | 0 | 3 | 7
CC(=O)N[C@@H](Cc1c[nH]c2ccccc12)C(=O)OCC(=O)Nc1ccc2c(c1)OCO2 | nt | 12* | nt | nt | nt | -1
O=C1CSC(c2ccc([N+](=O)[O-])cc2)N1c1ccc(O)cc1 (stereo not drawn) | -11 | 0 | 5 | 2 | 4 | -2
O=c1[nH]c(SCc2nc3c(cnn3-c3ccccc3)c(=O)[nH]2)nc2ccccc12 | nt | -6 | nt | nt | nt | 53*
ON=C1c2ccccc2-c2ccccc21 | 126 | 0 | 2 | 9 | 0 | -7
COc1cccc(C(=O)Nc2ccc3c(c2)C(=O)c2ccccc2C3=O)c1 | -8 | 16* | -1 | 11 | -2 | -7
O=C(Nc1ccccc1)Nc1cc(Cl)cc(Cl)c1 | 1 | nt | 19 | 42 | 12 | -21
COc1cc(NC(=O)CN2C(=O)c3ccccc3S2(=O)=O)cc(OC)c1 | -10 | 1 | 3 | nt | 2 | 2
COc1ccc([N+](=O)[O-])cc1NC(=O)Nc1cccc(Cl)c1 | -3 | 29* | 5 | 5 | 2 | -8
CCS(=O)(=O)Nc1cccc(-c2nc3cccnc3s2)c1 | 14 | 0 | 76* | 12 | 0 | 2
CCc1ccc(NC(=O)CCc2nnc3ccc(N4CCC5(CC4)OCCO5)nn23)cc1 | 363 | 11* | 2 | 11 | 0 | -1
COc1ccccc1N1CCN(C(CNS(C)(=O)=O)c2cccnc2)CC1 (stereo not drawn) | -1 | -1 | -1 | 13 | -1 | 0
O=C(COC(=O)[C@H](Cc1c[nH]c2ccccc12)NC(=O)c1ccc(Cl)cc1)Nc1ccc2c(c1)OCO2 | 2 | 20* | 9 | 17 | 13 | -13
Cc1cc(C)c(CN2CCN(C(=O)Cn3cnc(C(=O)Nc4ccc(C)c(C)c4)n3)CC2)c(C)c1 | nt | -4 | nt | nt | 14 | -13
Cc1ccc(NC(=O)C2CCN(S(=O)(=O)c3ccc4c(c3)NC(=O)C(C)S4)CC2)cc1Cl (stereo not drawn) | -15 | 10* | -3 | 28 | 8 | -19
COc1cc(SC)ccc1C(=O)Nc1ccc(OCC(=O)N2CCOCC2)cc1 | nt | 0 | nt | 23 | 1 | -24
C=CCc1c(C)nc(-c2ccccc2)nc1N/N=C/c1ccncc1 | 58 | 2 | 61* | 26 | 5 | -9
COc1ccc(S(=O)(=O)Nc2cccc3c2O[C@H](CN(C)S(=O)(=O)c2ccccc2)[C@@H](C)CN([C@H](C)CO)C3=O)cc1 | 14 | -3 | -2 | nt | -2 | 6
Cc1ccc(S(=O)(=O)NCC2CCC(C(=O)NCc3ccc4c(c3)OCO4)CC2)cc1 (stereo not drawn) | -8 | 15* | 1 | 22 | 0 | -2
CCCCc1nnc(NC(=O)C2CC(=O)N(Cc3ccccc3)C2)s1 (stereo not drawn) | 8 | 2 | 1 | 15 | -1 | 2
CC(/C=N/Nc1nc2ccccc2[nH]1)=C\c1ccccc1 | 5 | -12 | 38 | 10 | 4 | -19
O=C1OCCN1C(=O)[C@H]1[C@H](c2ccc([N+](=O)[O-])cc2)C(c2ccc(F)cc2)=NN1c1ccc(Br)cc1 | nt | 13* | nt | nt | 6 | 52*
OC(Cc1ccncc1)(c1ccccc1)c1ccccc1 | 155 | 14* | 1 | 7 | 2 | -6
SMILES | Mot1-301 SUMO | GRIN3A LBD mod | AHR activator | AI-2 QS mod | NTR1 agonist | H9c2 protect
CC[C@]12c3[nH]c4cc(-c5ccco5)ccc4c3CCN1C(=O)[C@@H](CC(=O)NC(C)(C)C)C[C@@H]2C(=O)N1CCN(C(=O)C2CC2)CC1 | nt | -1 | nt | nt | 1 | 9
COc1cc(Cl)c(CNC[C@H]2O[C@@H](n3cnc(C(N)=O)n3)[C@H](O)[C@@H]2O)c(Cl)c1O | nt | 0 | nt | nt | nt | 8
O=C(O)CC(=O)Nc1cc(Cl)ccc1O | 3 | 2 | 3 | 23 | -1 | -2
Cc1cc2c(cc1C)C(=O)C(Br)=C(N)C2=O | nt | 0 | nt | nt | nt | -14
CCCN1C(=O)c2cc(C(=O)Nc3cccc(C(C)=O)c3)ccc2C1Nc1cccc(C(C)=O)c1 (stereo not drawn) | -17 | 2 | 4 | 7 | 7 | 52*
O=C(N/N=C/c1c(O)ccc2ccccc12)c1ccc(CO)nc1 | -26 | -11 | 23 | -35 | 8 | 59*
Cc1ccccc1C(=O)NC(=S)Nc1ccccc1N1CCCC1 | 0 | 5 | 50* | 25 | 4 | -18
CC(=O)Nc1ccc(NC(=O)c2cc(-c3ccc(F)cc3C)n[nH]2)cc1 | nt | nt | nt | nt | nt | -6
O=C1Cc2ccccc2C(=O)N1OCc1ccc(Cl)cc1 | 13 | -3 | 66* | 3 | 0 | 11
O=c1[nH]c2cccc(F)c2n2cccc12 | -19 | -4 | 7 | 1 | 1 | 51*
O=C(CSc1ccc(Cl)cc1)Nc1cccc(-c2nnc(-c3ccco3)o2)c1 | 10 | 11* | 1 | 14 | 3 | -7
Cn1cnc(S(=O)(=O)N2CCCCC2c2cc(C(=O)Nc3cccc4c3CCCC4)no2)c1 (stereo not drawn) | nt | nt | nt | nt | nt | 2
O=C(CSc1nc(-c2ccccc2)nc2ccc(F)cc12)Nc1ccc(C(=O)O)cc1 | 14 | 16* | 2 | 28 | 1 | -3
O=C(Cn1nnc2ccccc2c1=O)NC1CCCc2ccccc21 (stereo not drawn) | 2 | -10 | 0 | 25 | 1 | 0
CCN(CC)CCC(c1cc(OC)c(OC)c(OC)c1)c1c(OC)cc(OC)c2ccc(=O)oc12 (stereo not drawn) | 2 | 13* | 1 | 18 | 0 | 5
COc1ccccc1CCn1cnc2c3cc(C)ccc3n(C)c2c1=O | 7 | 0 | 68* | 5 | 8 | 10
O=c1[nH]c(/C=C/c2cccc3ccccc23)nc2ccccc12 | 142 | -2 | 56* | 52 | 8 | 8
COc1cc(C)c(CNc2cccc(C)c2)cc1C | -10 | 2 | 2 | 5 | 0 | -13
COc1cccc(C2Nc3cc(Cl)c(S(N)(=O)=O)cc3S(=O)(=O)N2)c1 (stereo not drawn) | 5 | 11* | 1 | 29 | -1 | 1
Cc1cccc(/C=N/NC(=O)c2ccc(NC(=O)c3cccc(Cl)c3)cc2)n1 | -7 | 15* | -3 | 19 | 14 | 3
CCCCOc1ccccc1NC(=O)c1ccc(=O)[nH]c1 | -10 | 1 | 1 | 6 | 1 | 22
Cc1ccc2cc(/C=N/NC(=O)c3ccccc3O)c(Cl)nc2c1 | 0 | 19* | 13 | 8 | 5 | -2
C#Cc1cccc(N2C(=O)C3C4C=CC(C3C2=O)C2C(=O)N(c3cccc(C#C)c3)C(=O)C42)c1 (stereo not drawn) | nt | 14* | nt | nt | nt | 4
O=C1C=C(C#Cc2ccccc2)C[C@@H](c2ccc(F)cc2)C1 | nt | nt | nt | nt | nt | -30
Cc1cc(NC(=O)Nc2ccccc2[N+](=O)[O-])n(C)n1 | 0 | 0 | 7 | 12 | 0 | 9
Nc1nonc1-n1nnc(C(=O)N/N=C/c2ccc3c(c2)OCO3)c1CSc1ccccc1 | -2 | 39* | 4 | 36 | 7 | -6
CC(=O)Nc1ccc(C(=O)N/N=C/c2cccnc2)cc1 | -5 | 0 | 1 | 25 | nt | 1

Screening results as filed in PubChem BioAssay.
